# In PubChem BioAssay (EPA / NIEHS):
# Inconclusive results are not listed. Some compounds were tested as several samples or in several runs, with calls that do not always agree. The source made the active and inactive calls. Rule for the calls, unless noted: active = hit-call score of the fitted dose curve at least 0.9, where 1 is the maximum; inactive = score below 0.9.
# Assays:
# [1] = biological target: human CYP2D6, CYP2D6 (gene 1565) (UniProt P10635); test: NVS_ADME_hCYP2D6: NovaScreen (NVS) CYP450-related Enzyme Activity (ADME) Assay for human CYP2D6 (AID 2283107; active = hit-call score of the fitted dose curve at least 0.9, where 1 is the maximum)
# In short: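 Compounds were first tested in duplicate at 10 uM against recombinant enzyme produced in insect cells, with substrate turnover measured by fluorescence after 1 hour. Decreased signal, referenced to acetonitrile vehicle, was taken as reduced enzyme activity. Active chemicals went on to concentration-response testing.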
# [2] = NVS_IC_rCaBTZCHL: NovaScreen (NVS) Ion Channel Assay for Calcium Channel, Type L, Benzothiazepine Site (CaBTZCHL) (AID 2283337; active = hit-call score of the fitted dose curve at least 0.9, where 1 is the maximum)
# In short: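 Test chemicals were added to rat cortical membranes and incubated 1.5 h with a tritiated or iodinated radioligand for the benzothiazepine site. Bound ligand was separated by filtration and counted. Actives from the 25 uM duplicate screen were retested in concentration series.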
# [3] = biological target: human Peripheral-type Benzodiazepine Receptor (PBR), TSPO (gene 706) (UniProt P30536); test: NVS_MP_hPBR: NovaScreen (NVS) Membrane Protein Assay for human Peripheral-type Benzodiazepine Receptor (PBR) (AID 2283331; active = hit-call score of the fitted dose curve at least 0.9, where 1 is the maximum;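 note: hits reduce radioligand binding relative to DMSO baseline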)
# In short: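 Using human colon-derived membranes, this one-endpoint binding test reads radioligand loss by scintillation after 1 h. Screening started at 25 uM in duplicate, with positive and negative controls on every plate, and actives moved to dose series.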
# [4] = CEETOX_H295R_11DCORT: CeeTox H295R High-throughput Steroidogenesis Assay for 11-Deoxycortisol (11DCORT) (AID 2283432); settings: actives raise or lower the signal
# In short: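 Steroidogenesis in human H295R cells: 48 h chemical exposure after forskolin priming, 11-deoxycortisol measured by LC-MS/MS.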
# [5] = CEETOX_H295R_OHPREG: CeeTox H295R High-throughput Steroidogenesis Assay for OH-Pregnenolone (OHPREG) (AID 2283434); settings: actives raise or lower the signal
# In short: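 Readout: HPLC-MS/MS of 17alpha-hydroxypregnenolone in medium after 48 h chemical exposure of H295R cells pretreated with forskolin. Values fitted bidirectionally relative to DMSO; chemicals reducing viability to 20–70% were retested after 10-fold dilution.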
# [6] = CEETOX_H295R_OHPROG: CeeTox H295R High-throughput Steroidogenesis Assay for OH-Progesterone (OHPROG) (AID 2283435); settings: actives raise or lower the signal;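 for AC50: human adrenal H295R cells primed 48 h with 10 µM forskolin; 17alpha-hydroxyprogesterone secreted into medium measured by HPLC-MS/MS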
# In short: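 Steps: seed H295R cells and adhere overnight; stimulate with 10 uM forskolin for 48 h; replace with chemical-containing medium (0.1% DMSO) for 48 h; extract medium with MTBE; quantify 17alpha-hydroxyprogesterone by reverse-phase C18 HPLC-MS/MS against a 7-point curve.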
# [7] = CEETOX_H295R_CORTIC: CeeTox H295R High-throughput Steroidogenesis Assay for Corticosterone (CORTIC) (AID 2283437); settings: actives raise or lower the signal;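 note: corticosterone secreted into medium quantified by mass spectrometry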
# In short: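 Steps: seed H295R, adhere overnight; 10 uM forskolin 48 h; replace with chemical (0.1% DMSO) 48 h; extract medium with MTBE; quantify corticosterone by HPLC-MS/MS; score bidirectionally vs DMSO.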
# [8] = CEETOX_H295R_CORTISOL: CeeTox H295R High-throughput Steroidogenesis Assay for Cortisol (AID 2283438); settings: actives raise or lower the signal;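 note: cortisol secreted into medium quantified by LC-MS/MS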
# In short: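 Cortisol synthesis by H295R cells is measured 48 h after chemical dosing, following a 48 h stimulation with 10 uM forskolin. Hormone is extracted and quantified by HPLC-MS/MS, and activity is fitted bidirectionally against the DMSO control.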
# [9] = CEETOX_H295R_DOC: CeeTox H295R High-throughput Steroidogenesis Assay for DOC (AID 2283439); settings: actives raise or lower the signal
# In short: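 Steps: seed H295R, adhere overnight; 10 uM forskolin 48 h; replace with chemical medium (0.1% DMSO) 48 h; collect medium, MTBE extraction, HPLC-MS/MS for DOC. Viability then checked by MTT; cytotoxic chemicals diluted until viability ≥70%.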
# [10] = CEETOX_H295R_PROG: CeeTox H295R High-throughput Steroidogenesis Assay for Progesterone (PROG) (AID 2283442); settings: actives raise or lower the signal;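 for AC50: human H295R adrenal cells primed with 10 µM forskolin before dosing; progesterone secreted into medium by H295R cells measured by HPLC-MS/MS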
# In short: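 Adrenal H295R line, forskolin-stimulated (10 uM, 48 h) before dosing. 48 h exposure, 0.1% DMSO vehicle. Secreted progesterone by reverse-phase HPLC with ESI+ MS/MS quantification; DMSO-normalised bidirectional curve fit.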
# [11] = biological target: bovine Estrogen Receptor (ER), ESR1 (gene 407238) (UniProt P49884); test: NVS_NR_bER: NovaScreen (NVS) Nuclear Receptor Binding Assay for bovine Estrogen Receptor (ER) (AID 2283345; active = hit-call score of the fitted dose curve at least 0.9, where 1 is the maximum;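 note: actives lower the bound radioligand count which means they displace the ER ligand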)
# In short: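 Bovine uterine membranes; tritiated or iodinated radioligand; competitive displacement; 18 h; scintillation read; DMSO negative control; 25 uM duplicates, then concentration series for actives.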
# [12] = biological target: mouse Estrogen Receptor alpha (Era), Esr1 (gene 13982) (UniProt P19785); test: NVS_NR_mERa: NovaScreen (NVS) Nuclear Receptor Binding Assay for mouse Estrogen Receptor alpha (Era) (AID 2283378; active = hit-call score of the fitted dose curve at least 0.9, where 1 is the maximum;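 note: hit means loss of bound radioligand signal relative to DMSO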)
# In short: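 Test chemicals competed against a specific radioligand for binding to cell-free mouse Era. Duplicate wells at 25 uM were read 18 hours later by filter-based radiodetection, with loss of signal against DMSO scored as activity.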
# [13] = STM_H9_OrnCyssISnorm_ratio: Stemina devTOX quickPredict H9 human embryonic stem cell (hESC)-based Assay for Ornithine (ORN):Cystine (CYSS) Ratio (AID 2283714; active = hit-call score of the fitted dose curve at least 0.9, where 1 is the maximum)
# In short: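 H9 hESC, 72h, q24h re-dose; last-day media → acetonitrile deproteinization → UPLC-HRMS. ORN:CYSS ratio from isotope-normalized EIC areas, vs 0.1% DMSO; MTX references on each plate.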
# [14] = STM_H9_NormalizedViability: Cytotoxicity Assessment at 120 hours in the Stemina devTOX quickPredict H9 human embryonic stem cell (hESC)-based Assay (AID 2283784; active = hit-call score of the fitted dose curve at least 0.9, where 1 is the maximum)
# In short: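 Viability of the cell layer was taken from live-cell protease cleavage of a fluorogenic substrate after compound exposure of undifferentiated H9 stem cells, with replenishment each 24h. Fluorescence was normalized to vehicle (0.1% DMSO).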
# [15] = read-out: Interferon-inducible T-cell alpha chemoattractant (ITAC), CXCL11 (gene 6373); test: BSK_hDFCGF_ITAC: BioMAP Diversity Plus: hDFCGF Assay for Interferon-inducible T-cell alpha chemoattractant (ITAC) Biomarker Activity (AID 2284251); settings: primary human foreskin fibroblasts
# In short: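 Chemical dosing of primary human foreskin fibroblast cultures preceded ELISA measurement of I-TAC at 24 h. Response was analysed in the positive direction using DMSO as baseline, while parallel SRB staining measured cytotoxicity.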
# [16] = read-out: Matrix Metallopeptidase 9 (MMP9), MMP9 (gene 4318); test: BSK_BE3C_MMP9: BioMAP Diversity Plus: BE3C Assay for Matrix Metallopeptidase 9 (MMP9) Biomarker Activity (AID 2284283); settings: primary human bronchial epithelial cells
# In short: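 Cells were dosed, incubated 24 h, then assayed for MMP-9 by ELISA; activity was fitted upward against DMSO. The system used human lung primary bronchial epithelial cells, with SRB total-protein staining run alongside for cytotoxicity.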
# [17] = biological target: Estrogen receptor (Homo sapiens) (UniProt P03372); test: OT_ER_ERaERa_0480: Odyssey Thera (OT) 8-hour HEK293T Protein-Complementation Assay for Estrogen Receptor-alpha/-alpha Homodimer (AID 2283351; active = hit-call score of the fitted dose curve at least 0.9, where 1 is the maximum;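 note: rise in fluorescence from reassembled reporter fragments on ERα LBD homodimer in nucleus or whole cell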)
# In short: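 Cells were treated for 8 hours, then imaged on a laser scanning plate cytometer. Complementation of reporter fragments fused to the human ERα ligand-binding domain (residues 310-547) in HEK293T gave fluorescence, and gain of signal over vehicle was fitted.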
# [18] = biological target: Estrogen receptor (Homo sapiens) (UniProt P03372); test: OT_ERa_GFPERaERE_0480: Odyssey Thera (OT) 8-hour HeLa Transcription Induction Assay for Estrogen Receptor (AID 2283381)
# In short: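 Human cervical HeLa cells were treated for 8 hours, after which ERE-driven GFP induction was measured by fluorescence microscopy; increases over DMSO baseline defined activity.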
# [19] = biological target: Estrogen receptor (Homo sapiens) (UniProt P03372); test: OT_ERa_GFPERaERE_0120: Odyssey Thera (OT) 2-hour HeLa Transcription Induction Assay for Estrogen Receptor (AID 2283382; active = hit-call score of the fitted dose curve at least 0.9, where 1 is the maximum)
# In short: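 Cells (human cervical HeLa) receive compound, incubate 2 hours, then are imaged for fluorescent reporter induction. Images are quantified by high content analysis, and activity is fitted as gain of signal against DMSO.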
# [20] = biological target: rat Peripheral-type Benzodiazepine Receptor (PBR), Tspo (gene 24230) (UniProt P16257); test: NVS_MP_rPBR: NovaScreen (NVS) Membrane Protein Assay for rat Peripheral-type Benzodiazepine Receptor (PBR) (AID 2283335; active = hit-call score of the fitted dose curve at least 0.9, where 1 is the maximum)
# In short: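 Competitive displacement of specific radioligand from rat kidney membrane PBR, read by filtration and scintillation after 1 h. Compounds first tested at 25 uM in duplicate, then in concentration series; signal loss relative to DMSO.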
# Sequence of rat Peripheral-type Benzodiazepine Receptor (PBR), Tspo (gene 24230) (P16257 whole entry, looked up): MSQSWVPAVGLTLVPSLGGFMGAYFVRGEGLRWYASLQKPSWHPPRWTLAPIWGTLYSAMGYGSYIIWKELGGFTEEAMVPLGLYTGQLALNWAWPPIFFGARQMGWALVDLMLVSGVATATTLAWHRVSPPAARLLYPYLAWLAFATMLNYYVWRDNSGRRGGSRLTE
# Sequence of Estrogen receptor (Homo sapiens) (P03372 whole entry, looked up, the tested form may be a part): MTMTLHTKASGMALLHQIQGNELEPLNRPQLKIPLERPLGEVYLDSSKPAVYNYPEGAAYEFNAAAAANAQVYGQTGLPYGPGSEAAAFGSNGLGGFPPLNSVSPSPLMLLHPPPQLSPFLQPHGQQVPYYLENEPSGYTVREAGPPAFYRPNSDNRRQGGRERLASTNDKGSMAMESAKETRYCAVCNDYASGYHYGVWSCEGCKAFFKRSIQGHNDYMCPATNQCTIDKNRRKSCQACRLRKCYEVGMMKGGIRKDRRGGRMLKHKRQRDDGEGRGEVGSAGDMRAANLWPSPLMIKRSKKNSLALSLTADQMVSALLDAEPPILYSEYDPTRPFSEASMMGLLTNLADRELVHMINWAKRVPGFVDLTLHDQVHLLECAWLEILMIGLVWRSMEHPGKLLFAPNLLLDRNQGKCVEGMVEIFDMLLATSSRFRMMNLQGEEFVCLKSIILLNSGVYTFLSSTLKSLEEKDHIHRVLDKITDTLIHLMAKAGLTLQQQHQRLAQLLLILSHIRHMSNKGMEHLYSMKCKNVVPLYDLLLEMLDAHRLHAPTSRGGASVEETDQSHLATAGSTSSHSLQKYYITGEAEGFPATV
# Sequence of human Peripheral-type Benzodiazepine Receptor (PBR), TSPO (gene 706) (P30536 whole entry, looked up): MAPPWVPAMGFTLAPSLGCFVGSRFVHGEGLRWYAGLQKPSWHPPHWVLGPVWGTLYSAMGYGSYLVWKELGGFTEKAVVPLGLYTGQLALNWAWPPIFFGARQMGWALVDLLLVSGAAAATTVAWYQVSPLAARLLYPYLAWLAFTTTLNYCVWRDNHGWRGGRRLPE
# Sequence of human CYP2D6, CYP2D6 (gene 1565) (P10635 whole entry, looked up): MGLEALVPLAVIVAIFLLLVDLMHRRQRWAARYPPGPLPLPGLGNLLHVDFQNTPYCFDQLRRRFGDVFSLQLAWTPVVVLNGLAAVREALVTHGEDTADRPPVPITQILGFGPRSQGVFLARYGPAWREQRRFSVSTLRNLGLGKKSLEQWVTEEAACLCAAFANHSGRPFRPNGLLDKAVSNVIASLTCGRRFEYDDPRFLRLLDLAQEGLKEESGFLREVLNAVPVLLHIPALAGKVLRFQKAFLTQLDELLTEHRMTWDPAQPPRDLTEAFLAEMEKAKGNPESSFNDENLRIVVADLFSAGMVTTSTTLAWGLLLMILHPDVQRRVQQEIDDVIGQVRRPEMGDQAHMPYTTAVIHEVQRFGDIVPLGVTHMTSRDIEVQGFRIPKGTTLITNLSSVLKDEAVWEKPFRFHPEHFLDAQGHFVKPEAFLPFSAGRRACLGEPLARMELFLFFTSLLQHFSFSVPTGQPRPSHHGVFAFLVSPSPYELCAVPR
# Sequence of mouse Estrogen Receptor alpha (Era), Esr1 (gene 13982) (P19785 whole entry, looked up): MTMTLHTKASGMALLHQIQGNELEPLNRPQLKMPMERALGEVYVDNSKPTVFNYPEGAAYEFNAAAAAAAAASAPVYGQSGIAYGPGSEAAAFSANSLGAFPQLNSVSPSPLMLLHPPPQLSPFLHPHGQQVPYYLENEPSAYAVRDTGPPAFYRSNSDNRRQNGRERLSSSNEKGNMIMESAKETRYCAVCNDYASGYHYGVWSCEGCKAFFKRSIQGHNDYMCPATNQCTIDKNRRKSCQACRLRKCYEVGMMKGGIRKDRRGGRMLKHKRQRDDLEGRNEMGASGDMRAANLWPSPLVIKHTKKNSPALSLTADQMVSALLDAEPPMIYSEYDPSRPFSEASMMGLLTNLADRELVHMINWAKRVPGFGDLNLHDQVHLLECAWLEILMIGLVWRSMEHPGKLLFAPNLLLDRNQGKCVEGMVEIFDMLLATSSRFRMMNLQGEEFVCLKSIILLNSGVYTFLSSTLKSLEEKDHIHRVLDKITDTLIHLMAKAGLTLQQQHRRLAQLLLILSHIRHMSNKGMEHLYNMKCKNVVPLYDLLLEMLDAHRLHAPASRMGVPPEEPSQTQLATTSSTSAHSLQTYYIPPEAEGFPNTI
# Sequence of bovine Estrogen Receptor (ER), ESR1 (gene 407238) (P49884 whole entry, looked up): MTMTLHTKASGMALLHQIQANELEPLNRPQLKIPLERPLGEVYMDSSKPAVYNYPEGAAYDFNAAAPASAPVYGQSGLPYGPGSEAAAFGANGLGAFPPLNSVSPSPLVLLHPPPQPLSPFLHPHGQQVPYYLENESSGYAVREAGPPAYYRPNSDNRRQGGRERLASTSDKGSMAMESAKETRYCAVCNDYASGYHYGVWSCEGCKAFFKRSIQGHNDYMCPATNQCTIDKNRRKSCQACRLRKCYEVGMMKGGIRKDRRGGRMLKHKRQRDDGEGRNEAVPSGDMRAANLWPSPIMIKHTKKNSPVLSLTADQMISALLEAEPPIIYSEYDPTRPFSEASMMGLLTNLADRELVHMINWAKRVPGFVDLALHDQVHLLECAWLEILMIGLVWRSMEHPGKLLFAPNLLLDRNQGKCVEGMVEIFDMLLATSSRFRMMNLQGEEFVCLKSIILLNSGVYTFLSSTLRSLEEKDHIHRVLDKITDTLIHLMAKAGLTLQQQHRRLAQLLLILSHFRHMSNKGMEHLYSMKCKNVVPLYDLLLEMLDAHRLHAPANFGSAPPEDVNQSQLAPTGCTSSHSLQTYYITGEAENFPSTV
structure (smiles),measurement,setting,value
CCCCCCCCCCCCCCCCCC[N+](C)(C)C,AC50,[1],826 nM (active)
same,outcome,[2],inactive
Cc1cc(O)cc(C)c1Cl,AC50,[3],8.12 µM (active)
same,outcome,[4],inactive
same,outcome,[5],inactive
same,AC50,[6],13.8 µM (active)
same,outcome,[7],inactive
same,outcome,[8],inactive
same,outcome,[9],inactive
same,outcome,[10],inactive
Cc1cc2nc3c(=O)[nH]c(=O)nc-3n(C[C@H](O)[C@H](O)[C@H](O)CO)c2cc1C,outcome,[11],inactive
same,outcome,[12],inactive
CN(C)Cc1cc(C(C)(C)C)c(O)c(C(C)(C)C)c1,outcome,[13],inactive
same,outcome,[14],inactive
same,AC50,[15],20 µM (active)
same,outcome,[15],inactive
same,AC50,[16],10.7 µM (active)
same,outcome,[16],inactive
CCCCCCC1CCC(=O)O1 (configuration not stated),outcome,[17],inactive
same,outcome,[18],inactive
same,outcome,[19],inactive
COC(OC)C(C)c1ccccc1 (configuration not stated),outcome,[11],inactive
same,outcome,[12],inactive
c1ccc(CNc2ncnc3nc[nH]c23)cc1,outcome,[4],inactive
same,outcome,[5],inactive
same,outcome,[6],inactive
same,outcome,[7],inactive
same,outcome,[8],inactive
same,outcome,[9],inactive
same,AC50,[10],21.9 µM (active)
Sc1nc2ccccc2s1,AC50,[1],3000 nM (active)
CN(C)c1ccc(C(c2ccccc2)c2ccc(N(C)C)cc2)cc1,AC50,[3],2.78 µM (active)
same,AC50,[20],25 µM (active)
CCOC(=O)c1ccccc1,outcome,[17],inactive
same,outcome,[18],inactive
same,outcome,[19],inactive
CCCCCC[C@@H](O)C/C=C\CCCCCCCC(=O)O,AC50,[13],30.9 µM (active)
same,outcome,[14],inactive
O=C(C(=O)c1ccccc1)c1ccccc1,AC50,[3],9.56 µM (active)
same,AC50,[20],1.86 µM (active)
same,outcome,[2],inactive
C=C1CC[C@H]2C[C@@H]1C2(C)C,outcome,[17],inactive
same,outcome,[18],inactive
same,outcome,[19],inactive
Oc1cccc2ccccc12,AC50,[13],7.48 µM (active)
same,outcome,[14],inactive
CCCCCCCCCC/C=C/C1CC(=O)OC1=O (configuration not stated),outcome,[11],inactive
CC[N+](CC)(CC(=O)Nc1c(C)cccc1C)Cc1ccccc1,AC50,[1],132 nM (active)
same,outcome,[20],inactive
same,AC50,[2],7.02 µM (active)
CCCCOC(=O)COc1ccc(Cl)cc1Cl,outcome,[5],inactive
same,AC50,[6],74.6 µM (active)
same,outcome,[10],inactive
C=CC(C)(CCC=C(C)C)OC(=O)c1ccccc1 (configuration not stated),outcome,[12],inactive
O=C(O)c1ccccc1C(=O)O,outcome,[17],inactive
same,outcome,[18],inactive
same,outcome,[19],inactive
Oc1ccc(Oc2ccccc2)cc1,AC50,[11],11 µM (active)
same,AC50,[12],8.86 µM (active)
CCO[Si](CCCN)(OCC)OCC,outcome,[17],inactive
same,outcome,[18],inactive
same,outcome,[19],inactive
same,outcome,[4],inactive
same,outcome,[5],inactive
same,outcome,[6],inactive
same,outcome,[7],inactive
same,outcome,[8],inactive
same,outcome,[9],inactive
same,outcome,[10],inactive
CC[N+](CC)(CC(=O)Nc1c(C)cccc1C)Cc1ccccc1 (tested in a mixture with another compound),AC50,[3],4.38 µM (active)
same,AC50,[20],3.68 µM (active)
same,outcome,[13],inactive
same,outcome,[14],inactive
same,outcome,[15],inactive
same,outcome,[16],inactive
C1CN(CCOCCN2CCOCC2)CCO1,outcome,[15],inactive
same,outcome,[16],inactive
